From PubChem BioAssay (NCATS) come the findings set out here.

The nature of experiment [1]: Primary qHTS for inhibitors of nuclear receptor binding SET domain protein 2 (NSD2) in an isogenic RCH-ACV NSD2 p.E1099K mutant (9B) (AID 1645876). Further: potency means the concentration at half of the fitted maximal effect; nearly all actives have a fitted effect of over 70% in size. Particulars: RCH-ACV NSD2 E1099K (9B) viability, CellTiter-Glo, 72 h; series mostly up to 44.9 µM.
The nature of experiment [2]: Primary qHTS for inhibitors of nuclear receptor binding SET domain protein 2 (NSD2) in an RCH-ACV wild type WT cells (2C) (AID 1645877). Further: potency means the concentration at half of the fitted maximal effect; nearly all actives have a fitted effect of over 70% in size. As to conditions: RCH-ACV (leukaemia line) NSD2 WT (2C) viability, CellTiter-Glo, 72 h; series mostly up to 44.9 µM.
Experiment [3] deals with Glutathione peroxidase 1 (Homo sapiens) (UniProt P07203). Description: Primary qHTS Assay for Inhibitors of Recombinant Selenoprotein Glutathione Peroxidase 1 (GPX1) (AID 1845191). Further: nearly all actives have a fitted effect of over 65% in size. Particulars: recombinant GPX1, GR-coupled NADPH fluorescence, 15 min; series mostly up to 48.8 µM. The method, boiled down:
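Recombinant GPX1 (10 nM final) was preincubated with compound for 30 min at room temperature, then reacted with 1 mM GSH, 0.5 mM CHP, 0.5 mM NADPH and 100 nM glutathione reductase; NADPH fluorescence (340/450 nm) was read at 0 and 15 min.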

Experiment [4] is described as follows: qHTS drug screen for cell cycle checkpoint inhibitors in PARPi-resistant BRCA-mutant ovarian cancer cell lines. (AID 1963452; calls by dose curve). As to conditions: PEO1/OlaR viability, CellTiter-Glo luminescence, 96 h, stronger effect = lower value. Put shortly: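 PEO1, PEO4 and PEO1/OlaR ovarian cancer cells, 600 per well, exposed 96 h at 37C to a dilution series. Viability read by CellTiter-Glo luminescence, normalized to DMSO and empty wells; activity summarized as Z-AUC.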

The nature of experiment [5]: qHTS assay to identify inhibitors of the type 1 interferon - major histocompatibility complex class I in skeletal muscle: Counter screen cell viability and HiBit confirmation (AID 1347412). Further: potency means the concentration at half of the fitted maximal effect. On all read-outs here: nearly all actives have a fitted effect of over 60% in size. As to conditions: iHSKM muscle cells + IFN-b, HiBiT or CellTiter-Glo, 24 h; for Potency: Viability. The method, boiled down: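 HLA-B*08:01–HiBiT knock-in immortalized human myoblasts (C25cl48) stimulated with 4.0 ng/ml human IFN-beta and dosed with compound in a 12-point 1:3 titration (top final 46 uM). After 24 hrs at 37 C, HiBiT lytic luminescence or CellTiter Glo ATP read out.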

Experiment [6] in a line: Validation of Assay for Modulators of Lamin A Splicing (AID 1459; active means well fitted curve in the direction sought with a large enough effect in the signal ratio; the % refers to the signal ratio;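 further: cells exposed to compound for two days before reading; 0% is about no effect; ratio rise marks activators and ratio drop marks inhibitors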). As to conditions: Lamin A splicing dual RFP/GFP fluorescence reporter; series mostly up to 9.22 µM. Put shortly:
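S3 HeLa cells stably expressing a lamin A-EGFP splicing minigene and DsRed2 were seeded at 600 cells/well in Opti-MEM with 2% FBS, pin-dosed, and incubated 48 hrs at 37 °C, 5% CO2. Laser-scanning cytometry (488 nm) gave GFP/RFP total intensity ratio.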

A short description of experiment [7]: qHTS Assay for Lipid Storage Modulators (AID 1519; calls by dose curve; on activity change, negative = inhibition: on the % scale 0 is the no-effect control and ±100 the full control effect). Particulars: Drosophila S3 cells, BODIPY lipid droplet/cell ratio, laser cytometry, cells loaded with oleic acid; for activity change, negative = inhibition: at 57.5 µM (top of the series). The method, boiled down:
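Cells seeded at 5,000 per well were treated with compounds over a concentration series and loaded with oleic acid (400 uM, as added). Lipid droplet fluorescence (488 nm excitation, 500-530 nm channel) was read by laser-scanning cytometry and normalized to 20 uM Triacsin C.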

Experiment [8] deals with DNA repair nuclease/redox regulator APEX1 (Homo sapiens) (UniProt P27695). Description: qHTS Validation Assay for Inhibitors of the Human Apurinic/apyrimidinic Endonuclease 1 (APE1) (AID 1705;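 further: TAMRA fluorescence gain over two minutes as APE1 cuts a quenched THF abasic duplex; on the % scale 0 is the no-effect control and ±100 the full control effect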). Particulars: purified APE1 endonuclease activity, fluorescence, titration; series mostly up to 57.1 µM. The method, boiled down: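 Human APE1 was preincubated with compound for 15 min at room temperature, then 50 nM (final) THF-abasic double-stranded DNA substrate bearing 5'-TAMRA and 3'-BHQ-2 was added. Incision-driven fluorescence rise (ex 525/em 598 nm) was read kinetically.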

Experiment [9] in a line: Counterscreen for APE1 Inhibitors: Fluorescent Dye Displacement Validation Assay (AID 1707).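 Further: plate controls were ThO with dsDNA and no compound for no effect and ThO without dsDNA for full effect.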 As to conditions: fluorescent dye displacement from DNA; series mostly up to 57.1 µM. Put shortly:
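Compounds are scored by their ability to displace Thiazole Orange (250 nM) from a 50 nM TAMRA-tagged duplex bearing a tetrahydrofuran abasic site. Buffer is 50 mM Tris-HCl pH7.5, 50mM NaCl, 2 mM MgCl2, 0.01% Tween-20.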

In experiment [10] the target is Endonuclease 4 (Escherichia coli (strain K12)) (UniProt P0A6C1). Description: Counterscreen for APE1 Inhibitors: qHTS Validation Assay for Inhibitors of Endonuclease IV (AID 1708). Further: on the % scale 0 is the no-effect control and ±100 the full control effect. Particulars: E. coli endonuclease IV, DNA cleavage fluorescence; series mostly up to 57.1 µM. Put shortly:
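2 nM enzyme was preincubated with compounds for 15 min at room temperature in 50 mM Tris-HCl pH 7.5, 50 mM NaCl, 2 mM MgCl2, 1 mM DTT, 0.01% Tween-20. 50 nM THF-abasic TAMRA/BHQ-2 duplex substrate started the reaction.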

Experiment [11] addresses ATP-dependent DNA helicase Q1 (Homo sapiens) (UniProt P46063). Description: qHTS Validation Assay for Inhibitors of RecQ-Like Dna Helicase 1 (RECQ1) (AID 2353).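 Further: plate controls were DMSO vehicle for no effect and enzyme-free control for full effect.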 Particulars: recombinant RECQ1 helicase DNA unwinding assay; series mostly up to 25.6 µM. Put shortly: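 50 nM RECQ1T1 preincubated 15 min with compound in Tris pH 8.0 buffer with MgCl2, DTT, Tween-20 and 2.5 ug/ml poly(dI-dC); started with 200 nM TAMRA/BHQ-2 forked duplex and 2 mM ATP. Unwinding read as fluorescence (525/598 nm), two reads 2 h apart.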

Experiment [12] can be described thus: Validation screen for small molecules that induce DNA re-replication in MCF 10A normal breast cells (AID 463097). Further: 0% is about no effect; nearly all actives have a fitted effect of over 60% in size. As to conditions: MCF 10A cells, DNA re-replication phenotype imaging; series mostly up to 46.1 µM. The method, boiled down: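 Readout: Hoechst nuclear fluorescence intensity, 405 ex / 500-530 em, by scanning plate imager; re-replication scored as increase in nuclei with elevated DNA content. Cells exposed to compound 48 hr, 37 C, 5% CO2 beforehand.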

Experiment [13] is described as follows: Quantitative high throughput screen for delayed death inhibitors of the malarial parasite plastid, 96 hour incubation (AID 488745). Further: nearly all actives have a fitted effect of over 70% in size. Further: potency means the concentration at half of the fitted maximal effect.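 On activity change, negative = inhibition: luciferase-expressing P. falciparum in erythrocytes at 2% hematocrit and 0.1% parasitemia; on the % scale 0 is the no-effect control and ±100 the full control effect.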 Particulars: Plasmodium falciparum growth; series mostly up to 28.7 µM. The method, boiled down:
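Growth of reporter-bearing P. falciparum in red cells is measured after 96 h with compound, covering two erythrocytic cycles. Luminescence from the integrated luciferase serves as the growth signal.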

Experiment [14] has as its target M-phase phosphoprotein 8 (Homo sapiens) (UniProt Q99549). As to the kind of experiment: qHTS Validation Assay for Inhibitors for MPP8 Chromodomain Interactions with Methylated Histone Tails (AID 488949).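 Further: AlphaScreen signal from MPP8 chromodomain bound to biotinylated H3K9me3 peptide; top concentration of the series differs between compounds; on the % scale 0 is the no-effect control and ±100 the full control effect; nearly all actives have a fitted effect of over 55% in size.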 As to conditions: AlphaScreen MPP8 binding to H3K9me3 peptide; series mostly up to 114 µM. Put shortly:
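MPP8 (50 nM) was preincubated with biotinylated H3(1-18)K9me3 peptide (50 nM) in PBS pH 7.4, 0.01% Tween-20 for 30 min at room temperature, then with compounds for 30 min; binding was detected by AlphaScreen.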

Experiment [15] addresses Thyrotropin-releasing hormone receptor (Homo sapiens) (UniProt P34981). As to the kind of experiment: qHTS for Small Molecule Agonists and Allosteric Enhancers of Human TRH Receptor: Validation Screen for Agonists (AID 493127;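 active means calcium activation more than 3 SD above the typical response in the agonist read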;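 further: intracellular calcium rise by fluo-8 fluorescence before TRH EC20 addition; 0% is about no effect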). As to conditions: TRH receptor agonist cell assay; at 2 µM; stronger effect = higher value. The method, boiled down:
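Gq-coupled calcium mobilization in TRHR cells after compound addition, monitored kinetically with fluo-8 dye on an FDSS reader.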

In experiment [16] the target is Galactokinase (Homo sapiens) (UniProt P51570). Description: qHTS Validation Assay for Inhibitors of Human Galactokinase (GALK) (AID 493189). Further: 0% is about no effect. As to conditions: purified human GALK enzyme activity, qHTS 7-point titration; series mostly up to 57.5 µM. The method, boiled down: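 GALK (5 nM) with 35 uM ATP and 100 uM galactose in HEPES pH8.0, MgCl2, NaCl, DTT, BSA; 1 h at room temperature. Residual ATP read by Kinase-Glo Plus luminescence after 10 min.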

The nature of experiment [17]: Validation screen for small molecules that induce DNA re-replication in SW480 colon adenocarcinoma cells (AID 504364). Further: 0% is about no effect. As to conditions: DNA re-replication phenotype (high-content imaging); series mostly up to 46.1 µM. The method, boiled down:
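Cells are treated 48 hr with test compound, stained 40 min with Hoechst at 37 C, and scanned for nuclear fluorescence; compounds inducing re-replication increase nuclei with elevated intensity.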

A short description of experiment [18]: Quantitative high throughput screen for delayed death inhibitors of the malarial parasite plastid, 48 hour incubation (AID 488752). Further: on the % scale 0 is the no-effect control and ±100 the full control effect; nearly all actives have a fitted effect of over 65% in size. Particulars: Plasmodium falciparum growth; series mostly up to 28.7 µM. Put shortly:
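One parasite generation (48 h, 37 C, 5% CO2) of luciferase-reporter P. falciparum in erythrocytes is run with test compound; decreased luminescence indicates inhibited growth.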

Experiment [19] addresses Phospholipid hydroperoxide glutathione peroxidase GPX4 (Homo sapiens) (UniProt P36969). As to the kind of experiment: Primary qHTS Assay for Inhibitors of Recombinant Selenoprotein Glutathione Peroxidase 4 (GPX4) (AID 1845192). Further: on the % scale 0 is the no-effect control and ±100 the full control effect; nearly all actives have a fitted effect of over 65% in size. Particulars: recombinant GPX4, GR-coupled NADPH fluorescence, 15 min; series mostly up to 50 µM. Put shortly: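 GR-coupled readout: 100 nM GR, 1 mM GSH, 0.5 mM NADPH; NADPH fluorescence (ex 340/em 450 nm) read at t=0 and after 15 min RT. GPX4 200 nM, preincubated 30 min with compound; substrate 0.5 mM CHP.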

The mark [20] stands for this setting: measured here: PEO1 parental Z-AUC.
Setting [21] is: measured here: cell count channel max response.
[22] abbreviates: measured here: lipid channel max response.

Records with an inconclusive call do not appear. Activity calls are given as the source filed them. Unless noted, the call rests on the fitted dose curve; in most records, active means well fitted curve in the direction sought with a large enough effect; inconclusive means small, poorly fitted or top-dose-only effect, or another doubt; inactive means no such curve, though single readings can be large; an effect the other way counts as inactive or inconclusive.

Sequence of Galactokinase (Homo sapiens) (P51570 whole entry, looked up): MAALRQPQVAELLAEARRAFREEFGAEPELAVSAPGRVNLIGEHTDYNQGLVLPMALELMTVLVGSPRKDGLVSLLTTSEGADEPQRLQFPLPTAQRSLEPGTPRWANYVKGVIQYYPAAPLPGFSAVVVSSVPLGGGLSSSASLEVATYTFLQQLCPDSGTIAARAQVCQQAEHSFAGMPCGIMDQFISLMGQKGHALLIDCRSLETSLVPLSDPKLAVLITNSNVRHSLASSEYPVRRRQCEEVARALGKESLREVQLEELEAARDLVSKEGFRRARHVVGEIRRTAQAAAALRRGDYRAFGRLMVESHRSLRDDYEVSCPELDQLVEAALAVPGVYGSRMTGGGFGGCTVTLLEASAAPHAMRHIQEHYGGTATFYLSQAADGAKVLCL
Sequence of M-phase phosphoprotein 8 (Homo sapiens) (Q99549 whole entry, looked up): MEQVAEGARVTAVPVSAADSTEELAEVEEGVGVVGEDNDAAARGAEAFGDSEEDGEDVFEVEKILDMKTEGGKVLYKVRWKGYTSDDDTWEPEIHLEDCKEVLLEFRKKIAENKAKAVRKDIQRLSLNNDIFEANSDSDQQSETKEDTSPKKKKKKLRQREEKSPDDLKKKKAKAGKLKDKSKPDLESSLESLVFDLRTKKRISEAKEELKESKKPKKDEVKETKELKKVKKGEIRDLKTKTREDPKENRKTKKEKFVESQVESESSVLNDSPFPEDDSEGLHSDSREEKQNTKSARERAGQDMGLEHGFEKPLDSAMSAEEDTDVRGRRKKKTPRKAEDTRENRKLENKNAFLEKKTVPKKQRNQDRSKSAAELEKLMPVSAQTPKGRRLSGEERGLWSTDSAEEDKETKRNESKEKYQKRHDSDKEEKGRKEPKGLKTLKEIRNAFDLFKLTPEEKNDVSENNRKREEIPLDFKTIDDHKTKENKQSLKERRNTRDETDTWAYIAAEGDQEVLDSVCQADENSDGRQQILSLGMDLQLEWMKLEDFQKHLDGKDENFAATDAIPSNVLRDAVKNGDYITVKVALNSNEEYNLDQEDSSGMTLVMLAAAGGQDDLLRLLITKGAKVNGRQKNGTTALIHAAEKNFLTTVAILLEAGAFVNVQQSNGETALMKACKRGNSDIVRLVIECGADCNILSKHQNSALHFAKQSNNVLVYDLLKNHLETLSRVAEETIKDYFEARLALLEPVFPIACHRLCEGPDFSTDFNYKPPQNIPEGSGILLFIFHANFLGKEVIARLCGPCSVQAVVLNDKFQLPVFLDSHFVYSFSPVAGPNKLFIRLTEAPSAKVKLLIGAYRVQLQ
Sequence of Glutathione peroxidase 1 (Homo sapiens) (P07203 whole entry, looked up): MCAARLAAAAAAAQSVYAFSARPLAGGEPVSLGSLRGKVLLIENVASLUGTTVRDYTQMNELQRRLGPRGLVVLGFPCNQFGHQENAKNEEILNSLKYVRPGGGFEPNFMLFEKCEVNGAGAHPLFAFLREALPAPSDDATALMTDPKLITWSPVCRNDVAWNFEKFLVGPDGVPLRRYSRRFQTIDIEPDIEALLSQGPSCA
Sequence of DNA repair nuclease/redox regulator APEX1 (Homo sapiens) (P27695 whole entry, looked up): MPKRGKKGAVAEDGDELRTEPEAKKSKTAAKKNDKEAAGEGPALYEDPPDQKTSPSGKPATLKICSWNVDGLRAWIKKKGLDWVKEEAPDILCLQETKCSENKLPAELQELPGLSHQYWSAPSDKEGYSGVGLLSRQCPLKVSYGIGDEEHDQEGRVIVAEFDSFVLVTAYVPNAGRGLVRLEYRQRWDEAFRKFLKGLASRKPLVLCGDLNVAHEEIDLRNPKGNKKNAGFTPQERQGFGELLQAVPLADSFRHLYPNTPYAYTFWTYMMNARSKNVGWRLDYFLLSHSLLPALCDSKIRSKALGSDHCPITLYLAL
Sequence of ATP-dependent DNA helicase Q1 (Homo sapiens) (P46063 whole entry, looked up): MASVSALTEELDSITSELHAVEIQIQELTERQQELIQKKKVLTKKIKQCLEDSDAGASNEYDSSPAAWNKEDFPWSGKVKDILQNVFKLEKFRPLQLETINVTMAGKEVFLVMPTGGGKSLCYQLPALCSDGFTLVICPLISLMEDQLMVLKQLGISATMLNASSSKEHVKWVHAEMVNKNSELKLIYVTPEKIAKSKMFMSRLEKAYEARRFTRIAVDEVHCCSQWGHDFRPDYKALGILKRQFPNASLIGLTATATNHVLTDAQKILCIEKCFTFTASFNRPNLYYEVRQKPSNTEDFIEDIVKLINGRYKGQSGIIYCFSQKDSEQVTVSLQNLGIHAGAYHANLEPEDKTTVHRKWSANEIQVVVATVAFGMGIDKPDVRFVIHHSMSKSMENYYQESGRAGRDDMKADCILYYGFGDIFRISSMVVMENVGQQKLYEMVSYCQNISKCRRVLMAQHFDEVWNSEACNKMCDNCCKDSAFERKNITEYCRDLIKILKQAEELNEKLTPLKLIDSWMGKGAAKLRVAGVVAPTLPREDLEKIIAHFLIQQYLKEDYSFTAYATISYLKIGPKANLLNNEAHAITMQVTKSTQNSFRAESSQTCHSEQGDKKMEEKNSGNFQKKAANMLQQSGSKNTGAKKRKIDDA
Sequence of Thyrotropin-releasing hormone receptor (Homo sapiens) (P34981 whole entry, looked up): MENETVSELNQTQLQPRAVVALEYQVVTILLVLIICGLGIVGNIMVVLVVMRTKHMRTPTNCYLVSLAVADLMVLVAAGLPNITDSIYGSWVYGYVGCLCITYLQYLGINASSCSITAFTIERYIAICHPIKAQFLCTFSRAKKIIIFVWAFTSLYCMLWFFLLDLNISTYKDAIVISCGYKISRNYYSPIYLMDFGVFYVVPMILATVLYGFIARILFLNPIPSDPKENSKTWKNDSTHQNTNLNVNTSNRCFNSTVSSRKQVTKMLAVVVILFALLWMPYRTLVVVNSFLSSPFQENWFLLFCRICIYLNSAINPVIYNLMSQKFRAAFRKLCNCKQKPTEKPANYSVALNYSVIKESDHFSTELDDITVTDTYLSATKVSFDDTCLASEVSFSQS
Sequence of Phospholipid hydroperoxide glutathione peroxidase GPX4 (Homo sapiens) (P36969 whole entry, looked up): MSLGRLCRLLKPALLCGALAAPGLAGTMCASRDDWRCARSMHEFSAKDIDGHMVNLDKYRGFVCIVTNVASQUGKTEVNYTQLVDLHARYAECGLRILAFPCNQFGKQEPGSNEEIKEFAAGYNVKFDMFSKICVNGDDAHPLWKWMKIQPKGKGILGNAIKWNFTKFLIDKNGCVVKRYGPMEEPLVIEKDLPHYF

For the compound `CCCc1cc(C(=O)N[C@H](Cc2ccc(-c3cccc(OC(F)(F)F)c3)nc2)C(=O)N[C@@H]2CCNC2)sc1C`, the Potency in experiment [1] was 6.61 µM (active); in experiment [2] it was 5.9 µM (active); in experiment [5], 35.2 µM (active). The Potency entry in experiment [3] was “inactive”. For the same compound, the Z-AUC was -0.805 (inactive) in experiment [4], -0.801 in [4] (setting [20]) and -0.851 in [4] (measured here: PEO4 Z-AUC).

Take `N=C(N)SCCc1cccc(CCSC(=N)N)c1`: the compound was classed as inactive in experiment [6], in experiment [10], in [12], in experiment [16] and in experiment [17]. In experiment [7], the activity change, negative = inhibition is 1.43% (inactive). Also, the max response is -17.4% in experiment [7] (setting [21]) and -13.1% in [7] (setting [22]). Besides, the Potency result in [8], in experiment [9], in [11] and in experiment [14] was “inactive” each time. Besides, in experiment [13], the Potency is 13.1 µM (active). Further, in experiment [15], the activation was 0.562% (inactive).

Take `COc1cc(=O)n(C)c2c(OCC(O)C(C)(C)O)cccc12` (stereo not drawn): the call in experiment [6], in experiment [10], in experiment [12], in experiment [16] and in experiment [17] was inactive. In addition, the Potency result in experiment [8], in experiment [9], in experiment [11], in experiment [13], in [18] and in experiment [14] was “inactive” each time. Besides, in [15], the activation is 0.812% (inactive).

Turning to `C[C@@H](Oc1cc(C(=O)Nc2ccc(C(=O)N3CCN(C)CC3)cc2)nnc1N)c1c(Cl)ccc(F)c1Cl`, the results for the Potency in experiment [1] and in [2] were 2.63 µM (active) and 1.48 µM (active), respectively. Besides, the Potency entry in [3] and in experiment [19] was “inactive” throughout. For the same compound, the Z-AUC in experiment [4] is -0.576 (inactive); in experiment [4] (setting [20]) it was -1.08; in [4] (measured here: PEO4 Z-AUC), -1.2. The activity change, negative = inhibition in experiment [5] (HiBiT, at 45.9 µM (top of the series)) was -32.5% (inactive).

For `CCN(CC)CCNC(=O)c1c(C)[nH]c(/C=C2/C(=O)Nc3ccc(-c4csc(-c5ccccc5)n4)cc32)c1C`, the Potency in experiment [1] is 7.42 µM (active); in experiment [2], 5.9 µM (active); in [5], 24.9 µM (active). Further, the Potency entry in experiment [3] was “inactive”. Also, the Z-AUC is 0.984 (inactive) in experiment [4], 0.413 in experiment [4] (setting [20]) and -0.34 in experiment [4] (measured here: PEO4 Z-AUC).

`O=C(Cc1ccc(Cl)c(Cl)c1)OCCN1CCCC1`: the call in experiment [6], in experiment [10], in experiment [12], in experiment [16] and in experiment [17] was inactive. For the same compound, the activity change, negative = inhibition in experiment [7] was 1.23% (inactive). Also, the max response in experiment [7] (setting [21]) was -1.75%; in experiment [7] (setting [22]) it was -0.355%. The Potency result in [8], in experiment [9], in experiment [11], in experiment [13], in experiment [18] and in experiment [14] was “inactive” each time. In addition, the activation in experiment [15] is 1.06% (inactive).
